Experimental findings from PubChem BioAssay (Tox21) are described below.

Records with an inconclusive call do not appear. Unmarked numbers belong to inactive results. Active and inactive are the calls of the source. The call rests on the fitted dose curve; in most records, active means well fitted curve in the direction sought with a large enough effect in the repeat runs; inconclusive means weak or mixed curves; inactive means no such curve, though single readings can be large; an effect the other way counts as inactive or inconclusive.

In assay [1] the target is Nuclear receptor subfamily 1 group I member 2 (Homo sapiens) (UniProt O75469). As to the kind of experiment: CYP3A4 induction through human pregnane X receptor (PXR) by small molecules, qHTS assay (AID 1346984). Further: nearly all actives have a fitted effect of over 40% in size. The method in brief: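 DPX-2 cells (HepG2 co-transfected with PXR and CYP3A4 promoter-luciferase) treated with compounds 24 h at 37C; luciferin-IPA CYP3A4 substrate 3uM final added for 3 h, then One-Glo; luminescence read. qHTS format.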
(In general: qHTS replaces the single test concentration by a dilution series.)

For assay [2] the target is unchanged. As to the kind of experiment: Human pregnane X receptor (PXR) activation by small molecules, qHTS assay (AID 1346985). Further: nearly all actives have a fitted effect of over 40% in size. Put shortly:
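DPX-2 cells (HepG2 co-transfected with a PXR response element and a CYP3A4-promoter luciferase construct) were seeded at 2,000 per well, rested 5 hr at 37C, then exposed to DMSO-dissolved compounds for 24 hr. Activation was read as luciferase luminescence.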

Assay [3] deals with Cytochrome P450 2D6 (Homo sapiens) (UniProt P10635). Put plainly: Cytochrome P450 Family 2 Subfamily D Member 6 (CYP2D6) small molecule antagonists: luciferase reporter qHTS assay (AID 1671196). Further: nearly all actives have a fitted effect of over 50% in size. Further: potency means the concentration at half of the fitted maximal effect. Put shortly:
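CYP2D6 enzyme–substrate mix was held with compound for 10 min at room temperature, then NADPH regeneration solution was added and the reaction ran 1 h at room temperature. Luciferin product was detected by luminescence after 20 min with detection reagent.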
For orientation: A reporter such as luciferase makes a cellular process visible.

Assay [4] deals with Cytochrome P450 2C19 (Homo sapiens) (UniProt P33261). As to the kind of experiment: Cytochrome P450 Family 2 Subfamily C Member 19 (CYP2C19) small molecule antagonists: luciferase reporter qHTS assay (AID 1671197). Further: nearly all actives have a fitted effect of over 65% in size. Further: potency means the concentration at half of the fitted maximal effect. The method in brief: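 Light output is proportional to CYP2C19 activity: proluciferin substrate is converted to luciferin, then detected by a luciferin detection reagent that also stops the 1 h, 37C NADPH-driven reaction. Ketoconazole serves as positive control.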

The target in assay [5] is Cytochrome P450 1A2 (Homo sapiens) (UniProt P05177). Put plainly: Cytochrome P450 Family 1 Subfamily A Member 2 (CYP1A2) small molecule antagonists: luciferase reporter qHTS assay (AID 1671199). Further: nearly all actives have a fitted effect of over 50% in size. Further: potency means the concentration at half of the fitted maximal effect. The method in brief:
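Human CYP1A2 activity measured with a P450-Glo proluciferin substrate; compounds in DMSO preincubated 10 min at room temperature with enzyme-substrate mix, then NADPH regeneration system added for 1 h. Luciferin detection reagent, 20 min, luminescence read.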

In assay [6] the target is Cytochrome P450 2C9 (Homo sapiens) (UniProt P11712). Put plainly: Cytochrome P450 Family 2 Subfamily C Member 9 (CYP2C9) small molecule antagonists: luciferase reporter qHTS assay (AID 1671198). Further: nearly all actives have a fitted effect of over 50% in size. Further: potency means the concentration at half of the fitted maximal effect. The method in brief:
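CYP2C9 activity was measured with a P450-Glo proluciferin substrate. Enzyme–substrate mix was held with compound for 10 min at room temperature, then NADPH regeneration solution was added for 1 h at 37C. Luciferin product was read as luminescence.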

The target in assay [7] is Voltage-gated inwardly rectifying potassium channel KCNH2 (Homo sapiens) (UniProt Q12809). As to the kind of experiment: Human Ether-a-go-go-Related Gene (hERG) channel small molecule antagonists: fluorescence cell-based qHTS assay (AID 1671200).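 Further: hERG-expressing U2OS cells given a thallium stimulus after FluxOR II dye loading; series mostly up to about 77 µM; nearly all actives have a fitted effect of over 50% in size.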 The method in brief: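 hERG-U2OS cells plated overnight at 37 C, loaded with FluxOR II dye 1 h at RT in dark; after 10 min, thallium stimulus added. Fluorescence (480/540 nm) read kinetically for 2 min at 1 s intervals.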
Background: Block of hERG is tested as a sign of cardiac risk.

Assay [8] deals with Cytochrome P450 3A4 (Homo sapiens) (UniProt P08684). Put plainly: Cytochrome P450 Family 3 Subfamily A Member 4 (CYP3A4) small molecule antagonists: luciferase reporter qHTS assay (AID 1671201). Put shortly:
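P450-Glo CYP3A4 luminescent assay: compounds preincubated 10 min at room temperature with enzyme and proluciferin substrate, NADPH regeneration added, 1 h room-temperature reaction, stopped with luciferin detection reagent; luminescence read after 20 min. Ketoconazole positive control.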

Sequence of Cytochrome P450 2D6 (Homo sapiens) (P10635 whole entry, looked up): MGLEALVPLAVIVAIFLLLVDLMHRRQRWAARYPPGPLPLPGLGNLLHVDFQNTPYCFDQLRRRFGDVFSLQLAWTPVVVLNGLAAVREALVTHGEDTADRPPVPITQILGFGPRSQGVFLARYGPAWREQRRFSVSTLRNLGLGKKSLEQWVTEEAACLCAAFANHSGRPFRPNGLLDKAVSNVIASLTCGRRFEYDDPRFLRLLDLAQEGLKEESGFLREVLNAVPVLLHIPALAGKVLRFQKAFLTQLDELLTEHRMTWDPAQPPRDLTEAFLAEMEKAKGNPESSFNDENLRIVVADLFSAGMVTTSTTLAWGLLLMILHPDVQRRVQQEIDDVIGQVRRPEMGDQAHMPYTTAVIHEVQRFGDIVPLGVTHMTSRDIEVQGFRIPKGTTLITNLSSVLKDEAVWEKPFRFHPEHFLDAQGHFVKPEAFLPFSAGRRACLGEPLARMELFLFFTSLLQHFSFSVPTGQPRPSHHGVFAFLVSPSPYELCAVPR
Sequence of Cytochrome P450 1A2 (Homo sapiens) (P05177 whole entry, looked up): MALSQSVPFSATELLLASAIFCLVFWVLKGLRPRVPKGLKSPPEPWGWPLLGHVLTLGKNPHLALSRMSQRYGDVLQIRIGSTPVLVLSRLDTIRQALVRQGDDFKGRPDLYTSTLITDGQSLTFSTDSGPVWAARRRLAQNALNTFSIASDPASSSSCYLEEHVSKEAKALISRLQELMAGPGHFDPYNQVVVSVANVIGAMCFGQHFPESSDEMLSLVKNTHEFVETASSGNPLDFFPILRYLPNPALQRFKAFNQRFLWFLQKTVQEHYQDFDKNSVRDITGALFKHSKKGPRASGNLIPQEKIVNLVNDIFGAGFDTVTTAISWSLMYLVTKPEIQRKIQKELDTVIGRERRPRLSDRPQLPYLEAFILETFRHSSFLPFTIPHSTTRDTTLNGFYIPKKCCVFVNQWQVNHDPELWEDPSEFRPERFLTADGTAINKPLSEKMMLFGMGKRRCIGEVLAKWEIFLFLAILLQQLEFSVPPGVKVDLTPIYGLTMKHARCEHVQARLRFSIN
Sequence of Cytochrome P450 2C19 (Homo sapiens) (P33261 whole entry, looked up): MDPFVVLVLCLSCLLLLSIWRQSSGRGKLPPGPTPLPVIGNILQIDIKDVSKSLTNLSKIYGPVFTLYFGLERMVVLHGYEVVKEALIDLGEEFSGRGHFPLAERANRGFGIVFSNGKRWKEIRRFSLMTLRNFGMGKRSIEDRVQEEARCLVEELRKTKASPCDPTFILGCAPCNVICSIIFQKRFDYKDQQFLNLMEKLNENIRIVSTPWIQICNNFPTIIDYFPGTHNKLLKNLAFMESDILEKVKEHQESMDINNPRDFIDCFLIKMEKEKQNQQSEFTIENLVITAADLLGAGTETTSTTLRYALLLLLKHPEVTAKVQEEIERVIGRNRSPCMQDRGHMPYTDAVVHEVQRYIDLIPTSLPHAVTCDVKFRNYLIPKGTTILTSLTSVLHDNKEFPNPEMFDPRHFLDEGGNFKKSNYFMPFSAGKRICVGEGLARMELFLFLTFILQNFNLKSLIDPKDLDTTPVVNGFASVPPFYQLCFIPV
Sequence of Cytochrome P450 2C9 (Homo sapiens) (P11712 whole entry, looked up): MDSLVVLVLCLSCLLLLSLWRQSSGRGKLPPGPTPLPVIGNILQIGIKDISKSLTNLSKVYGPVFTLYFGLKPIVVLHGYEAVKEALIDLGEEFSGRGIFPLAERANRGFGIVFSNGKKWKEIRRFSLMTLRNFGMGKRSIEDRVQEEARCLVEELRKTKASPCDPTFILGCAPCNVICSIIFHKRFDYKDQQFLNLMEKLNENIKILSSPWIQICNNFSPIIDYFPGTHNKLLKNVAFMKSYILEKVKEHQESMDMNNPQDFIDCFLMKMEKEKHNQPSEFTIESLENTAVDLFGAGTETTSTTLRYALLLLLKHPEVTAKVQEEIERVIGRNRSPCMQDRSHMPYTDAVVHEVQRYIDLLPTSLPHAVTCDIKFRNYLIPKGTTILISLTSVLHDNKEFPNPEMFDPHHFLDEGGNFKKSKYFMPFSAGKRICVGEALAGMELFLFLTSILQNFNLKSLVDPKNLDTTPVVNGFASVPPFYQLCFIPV
Sequence of Voltage-gated inwardly rectifying potassium channel KCNH2 (Homo sapiens) (Q12809 whole entry, looked up): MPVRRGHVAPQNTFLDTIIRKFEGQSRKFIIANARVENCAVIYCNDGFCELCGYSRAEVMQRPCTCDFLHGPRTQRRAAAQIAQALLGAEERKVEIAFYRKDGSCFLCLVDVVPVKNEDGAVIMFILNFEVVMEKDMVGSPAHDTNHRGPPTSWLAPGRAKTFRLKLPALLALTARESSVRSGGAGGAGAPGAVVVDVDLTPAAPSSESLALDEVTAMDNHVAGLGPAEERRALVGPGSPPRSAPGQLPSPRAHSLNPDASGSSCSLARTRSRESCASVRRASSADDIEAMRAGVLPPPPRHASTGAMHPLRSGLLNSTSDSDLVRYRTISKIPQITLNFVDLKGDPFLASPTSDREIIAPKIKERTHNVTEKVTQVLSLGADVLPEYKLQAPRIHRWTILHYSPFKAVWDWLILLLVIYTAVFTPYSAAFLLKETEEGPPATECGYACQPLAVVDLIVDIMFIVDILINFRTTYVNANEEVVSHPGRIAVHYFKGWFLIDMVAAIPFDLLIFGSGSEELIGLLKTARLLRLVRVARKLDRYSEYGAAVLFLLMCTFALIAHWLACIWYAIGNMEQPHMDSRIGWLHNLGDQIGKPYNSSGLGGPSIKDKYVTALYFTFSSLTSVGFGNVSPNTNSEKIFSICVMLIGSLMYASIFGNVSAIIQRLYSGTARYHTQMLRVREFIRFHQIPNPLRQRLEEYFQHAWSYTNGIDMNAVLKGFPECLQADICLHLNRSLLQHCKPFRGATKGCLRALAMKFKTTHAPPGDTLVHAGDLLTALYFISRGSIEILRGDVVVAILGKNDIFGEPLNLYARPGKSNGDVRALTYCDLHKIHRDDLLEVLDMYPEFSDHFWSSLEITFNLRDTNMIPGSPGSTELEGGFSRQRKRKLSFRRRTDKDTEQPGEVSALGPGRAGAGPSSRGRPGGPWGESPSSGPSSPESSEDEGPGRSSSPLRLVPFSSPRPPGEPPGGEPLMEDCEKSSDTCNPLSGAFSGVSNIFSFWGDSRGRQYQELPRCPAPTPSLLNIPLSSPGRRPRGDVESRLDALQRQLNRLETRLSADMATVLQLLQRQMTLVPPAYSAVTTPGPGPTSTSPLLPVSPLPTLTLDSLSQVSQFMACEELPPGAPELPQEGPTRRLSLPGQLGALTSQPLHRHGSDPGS
Sequence of Cytochrome P450 3A4 (Homo sapiens) (P08684 whole entry, looked up): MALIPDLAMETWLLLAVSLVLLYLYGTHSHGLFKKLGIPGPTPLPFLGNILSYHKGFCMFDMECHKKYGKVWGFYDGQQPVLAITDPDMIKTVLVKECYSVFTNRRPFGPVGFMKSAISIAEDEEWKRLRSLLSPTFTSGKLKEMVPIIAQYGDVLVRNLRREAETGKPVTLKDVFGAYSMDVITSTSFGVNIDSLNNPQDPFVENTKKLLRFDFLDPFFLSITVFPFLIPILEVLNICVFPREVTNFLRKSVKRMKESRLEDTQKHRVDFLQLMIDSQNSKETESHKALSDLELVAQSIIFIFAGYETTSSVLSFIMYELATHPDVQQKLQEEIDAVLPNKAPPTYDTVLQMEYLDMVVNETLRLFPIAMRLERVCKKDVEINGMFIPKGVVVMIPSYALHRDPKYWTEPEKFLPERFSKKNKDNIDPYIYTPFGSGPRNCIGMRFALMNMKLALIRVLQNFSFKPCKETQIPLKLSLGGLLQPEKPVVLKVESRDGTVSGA

`CCOc1ccccc1OCCN[C@H](C)Cc1ccc(OC)c(S(N)(=O)=O)c1`: the outcome in assay [1] and in assay [2] was inactive. Moreover, in assay [3], the Potency is 12.3 µM (active). Also, the Potency entry in assay [4] and in assay [5] was “inactive” each time.
`CC(C)(C)C(=O)NCCCC(=O)O`: the compound was called inactive in assay [1] and in assay [2]. Moreover, the Potency result in assay [3], in assay [4], in assay [6], in assay [5], in assay [7] and in assay [8] was “inactive” each time.
With `NCC1CCC(C(=O)Oc2ccc(CCC(=O)O)cc2)CC1` (configuration not stated), the compound was classed as inactive in assay [1] and in assay [2]. In addition, the Potency entry in assay [3], in assay [4], in assay [6], in assay [5], in assay [7] and in assay [8] was “inactive” each time.
Regarding `O=C(CCBr)N1CCN(C(=O)CCBr)CC1`, the compound was classed as inactive in assay [1] and in assay [2]. The Potency result in assay [4], in assay [6], in assay [7] and in assay [8] was “inactive” throughout.
Consider `CCCC(C)C(O)CC` (configuration not stated), for which the Potency entry in assay [3], in assay [4], in assay [6], in assay [5], in assay [7] and in assay [8] was “inactive” each time.
`CC1(C)C(=O)C(C)(C)C1=O`: the Potency result in assay [3], in assay [4], in assay [6], in assay [5] and in assay [7] was “inactive” in each case.
With `OCCC(F)(F)C(F)(F)C(F)(F)C(F)(F)C(F)(F)C(F)(F)F`, the Potency entry in assay [3], in assay [4], in assay [6], in assay [7] and in assay [8] was “inactive” each time. For the same compound, the Potency in assay [5] is 31.7 µM (active).
With `CCCC[O][Al]([O]CCCC)[O]CCCC`, the Potency entry in assay [3], in assay [4], in assay [6], in assay [5], in assay [7] and in assay [8] was “inactive” each time.
Consider `C=CC(=O)OCCOCCOCC`, for which the Potency entry in assay [3], in assay [4], in assay [6], in assay [5], in assay [7] and in assay [8] was “inactive” each time.
For `CC(=O)Nc1ccc(S(=O)(=O)Nc2cc(C)on2)cc1`, the Potency entry in assay [3], in assay [4], in assay [6], in assay [5] and in assay [7] was “inactive” each time.
In the case of `O=CN1CCCCC1`, the Potency result in assay [3], in assay [4], in assay [6], in assay [5], in assay [7] and in assay [8] was “inactive” throughout.
Regarding `CCCCCCCCCCCCCCBr`, the Potency entry in assay [3], in assay [4], in assay [6], in assay [5], in assay [7] and in assay [8] was “inactive” throughout.
With `CC(O)C(CO)C(C)O` (configuration not stated), the Potency result in assay [3], in assay [6], in assay [7] and in assay [8] was “inactive” each time. For the same compound, the Potency in assay [4] was 80.6 µM (active); in assay [5], 32.1 µM (active).
For `CCOCCOCCOC(C)=O`, the Potency result in assay [3], in assay [4], in assay [6], in assay [5] and in assay [7] was “inactive” in each case.
`O=Cc1ccc(C(=O)O)cc1`: the Potency result in assay [3], in assay [4], in assay [6] and in assay [5] was “inactive” each time.
With `C=CCOC(=O)CCCCCCCC`, the Potency in assay [3] was 63.8 µM (active); in assay [5] it was 40.2 µM (active). Also, the Potency entry in assay [4], in assay [6], in assay [7] and in assay [8] was “inactive” each time.
`Cc1nc2ccc(Cl)cc2[nH]1`: the figures for the Potency in assay [3], in assay [4] and in assay [5] were 31.7 µM (active), 39.8 µM (active) and 2.82 µM (active), respectively. In addition, the Potency entry in assay [6] and in assay [7] was “inactive” throughout.
As for `O=S(=O)(O)CC(O)CCl` (configuration not stated), the Potency entry in assay [3], in assay [4], in assay [6], in assay [5] and in assay [7] was “inactive” each time.
As for `CCOC(=O)COc1ccc2c(C)c(CCN(CC)CC)c(=O)oc2c1Cl`, the result in assay [1] and in assay [2] was inactive. Also, the Potency entry in assay [6], in assay [5] and in assay [8] was “inactive” in each case.
Turning to `CC1(C)CC(N)CC(C)(C)N1`, the Potency entry in assay [3], in assay [4], in assay [6], in assay [5], in assay [7] and in assay [8] was “inactive” each time.
Regarding `CCCC(=O)OC`, the Potency entry in assay [3], in assay [4], in assay [6], in assay [5] and in assay [7] was “inactive” each time.
For `COc1cc2nc(N3CCN(C(=O)C4CCCO4)CC3)nc(N)c2cc1OC` (configuration not stated), the call in assay [2] was inactive. In addition, the Potency entry in assay [6] and in assay [5] was “inactive” in each case.
In the case of `C/C=C(\C)C=O`, the Potency entry in assay [3], in assay [4], in assay [6] and in assay [7] was “inactive” throughout. Besides, the Potency in assay [5] was 63.6 µM (active).
With `CC(C)(O)c1ccc(C(C)(C)O)cc1`, the Potency result in assay [3], in assay [4], in assay [6], in assay [5] and in assay [7] was “inactive” in each case.
With `COC(=O)C(c1ccccc1Cl)N1CCc2sccc2C1` (configuration not stated), the Potency was 17.4 µM (active) in assay [3], 0.871 µM (active) in assay [4], 17.4 µM (active) in assay [6] and 15.5 µM (active) in assay [5]. For the same compound, the Potency entry in assay [7] was “inactive”.
Consider `N=C(N)S(=O)O`, for which the Potency entry in assay [3], in assay [4], in assay [6], in assay [5], in assay [7] and in assay [8] was “inactive” in each case.
In the case of `C=CCN1CCc2nc(N)sc2CC1`, the call in assay [1] and in assay [2] was inactive. Further, the Potency result in assay [6], in assay [5], in assay [7] and in assay [8] was “inactive” each time.
Take `CCCOc1ccc(C(=O)OCCN(CC)CC)cc1N`: the Potency in assay [3] is 4.9 µM (active); in assay [5] it was 17.4 µM (active). Further, the Potency result in assay [4], in assay [6], in assay [7] and in assay [8] was “inactive” throughout.
Turning to `O=C1CC2(CCCC2)CC(=O)N1CCNCC1COc2ccccc2O1` (configuration not stated), the Potency in assay [3] is 0.309 µM (active). For the same compound, the Potency entry in assay [4] and in assay [6] was “inactive” throughout.
Turning to `CC(=O)SCC(CC(=O)c1ccc(C)cc1)C(=O)O` (configuration not stated), the Potency result in assay [3], in assay [4], in assay [5] and in assay [7] was “inactive” throughout. The Potency in assay [6] was 15.5 µM (active).
For the compound `CC/C=C\CCCCCCCCCCOC(C)=O`, the Potency result in assay [3], in assay [4], in assay [6], in assay [5], in assay [7] and in assay [8] was “inactive” each time.
In the case of `CCCCCCC(O)CO` (configuration not stated), the Potency entry in assay [3], in assay [4], in assay [6], in assay [5] and in assay [7] was “inactive” each time.
Regarding `CCOC(=O)CC`, the Potency result in assay [3], in assay [4], in assay [6], in assay [5], in assay [7] and in assay [8] was “inactive” each time.
In the case of `CC[N+](C)(CC)CC`, the Potency result in assay [3], in assay [4], in assay [6], in assay [5], in assay [7] and in assay [8] was “inactive” in each case.
